# Screening results (PubChem)
# A selection: hits, their analogues and other compounds. The true share with any hit is near 10%.
# Gal4-VP16 FLuc: Gal4-VP16 reporter inhibition counter-screen; Drosophila S2 Gal4-VP16 UAS-luciferase, luminescence, 20 h; Potency, µM (top dose mostly 53.6 µM), for inactives: at the highest dose activity, negative = inhibition, usual class: inhibitors; actives 3.5% (n = 310,000);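 further: Gal4-VP16 expression switched on by copper sulfate through the metallothionein promoter; on the % scale 0 is the no-effect control and ±100 the full control effect; nearly all actives have a fitted effect of over 50% in size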
# MCF10A rerep: DNA re-replication induction in MCF 10a cells; actives 2.9% (n = 350,000); Potency, µM (doses to about 46.1 µM), inactives show top-dose activity, positive = re-replication, most hits filed as activators; MCF 10A DNA re-replication, Hoechst nuclear intensity, 48 h; AID 624296; further: % of control where 0% means no effect; nearly all actives have a fitted effect of over 50% in size
# ELG1 DNA repair: blocks ELG1-dependent DNA repair in HEK293T cells | Potency, µM (series often up to 46.1 µM), inactives show at the highest dose activity change, negative = inhibition, actives largely listed as inhibitors | actives 2.3% (n = 330,000) | HEK293T ELG1-luciferase reporter, luminescence, 16 h; DNA damage induced by 5-fluorouridine; further: on the % scale 0 is the no-effect control and ±100 the full control effect; nearly all actives have a fitted effect of over 55% in size
#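 Luminescence from the luciferase reporter, measured 30 min after ONE-Glo reagent at room temperature, was the read-out. Beforehand, 2,000 cells per well were exposed for 16 hr at 37 °C to 5-fluorouridine together with compound or vehicle.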
# SW480 rereplic: induces DNA re-replication in SW480 colon adenocarcinoma cells. SW480 DNA re-replication, Hoechst DNA content imaging, 48 h. Potency, µM (top dose mostly 46.1 µM), inactives show at the highest dose re-replication activation, actives largely listed as activators. actives 1.8% (n = 340,000). AID 624297; further: % of control where 0% means no effect; nearly all actives have a fitted effect of over 55% in size
#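 Compounds, transferred as 23 nL by pin tool, were incubated with cells for 48 hr; DNA content per nucleus was then quantified by Hoechst staining and fluorescence plate imaging.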
# RORgamma inh: ROR gamma (mouse) transcription inhibition; Drosophila S2 Gal4-RORgamma UAS-luciferase reporter, 20 h; AID 2551; actives 5.4% (n = 310,000); Potency, µM (highest dose often 53.6 µM), for inactives: at the highest dose activity change, negative = inhibition, hits mostly inhibitors; further: on the % scale 0 is the no-effect control and ±100 the full control effect; nearly all actives have a fitted effect of over 60% in size
# Target sequence (P51450 whole entry, looked up, the tested form may be a part): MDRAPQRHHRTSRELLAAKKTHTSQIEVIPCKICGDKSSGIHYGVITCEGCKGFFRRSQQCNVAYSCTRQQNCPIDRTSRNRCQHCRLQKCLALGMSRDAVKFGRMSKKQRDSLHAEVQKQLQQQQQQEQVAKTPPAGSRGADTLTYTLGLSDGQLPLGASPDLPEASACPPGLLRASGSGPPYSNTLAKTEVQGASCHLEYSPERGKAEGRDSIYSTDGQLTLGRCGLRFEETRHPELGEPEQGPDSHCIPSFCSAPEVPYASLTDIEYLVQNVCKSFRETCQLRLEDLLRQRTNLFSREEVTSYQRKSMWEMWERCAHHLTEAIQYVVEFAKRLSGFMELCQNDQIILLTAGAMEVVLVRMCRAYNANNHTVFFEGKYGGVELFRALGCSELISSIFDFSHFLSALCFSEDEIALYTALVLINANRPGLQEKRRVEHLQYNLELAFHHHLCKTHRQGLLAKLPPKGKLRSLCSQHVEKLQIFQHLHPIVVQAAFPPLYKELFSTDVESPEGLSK
#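 Luminescence from a UAS-regulated Photinus luciferase reporter in stably transfected Drosophila Schneider cells is measured; decreased signal marks ROR gamma inhibition. Fusion expression is induced by 700 uM copper sulfate for 20 hr.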
# * marks the source's active call; other numbers are inactive results; ? = inconclusive; · = no result given; [ ] = another dose, or the depositor's remark. The call rests on the fitted dose curve; in most records, active means well fitted curve in the direction sought with a large enough effect; inconclusive means small, poorly fitted or top-dose-only effect, or another doubt; inactive means no such curve, though single readings can be large; an effect the other way counts as inactive or inconclusive. Potency means the concentration at half of the fitted maximal effect.
SMILES,Gal4-VP16 FLuc,MCF10A rerep,ELG1 DNA repair,SW480 rereplic,RORgamma inh
Cn1cnnc1Sc1ccc(C(=O)OCC(=O)Nc2ccccc2)cc1[N+](=O)[O-],-14%,6%,7%,2%,-13%[10 µM]
Cc1cccc(NC(=O)c2ccccc2OCC(=O)N2CCCC2)c1C,4%,·,0%,·,8%
CCOC(=O)N1CCN(C(=S)NC(=O)c2ccc(F)cc2)CC1,3.5µM*,4%,1%,-2%,2µM*
O=C(Nc1ccccc1)N1CCN(c2ccc(C(F)(F)F)cn2)CC1,?,1%,21µM*,-5%,0%
CC(C)(C)C(=O)/C=c1\[nH]c(=O)/c(=C\c2ccc(F)cc2)s1,?,?,?,15%,?
CCN(CC)C(=O)c1[nH]cnc1C(=O)NC1CCN(C(=O)OC(C)(C)C)CC1,·,24%,?,-14%,·
Nc1ccc(Nc2nc(-c3cc4ccccc4oc3=O)cs2)cc1,21%,22%,?,2%,-13%
COc1ccc(C(=O)OCC(=O)NC2CC2)cc1S(=O)(=O)N(C)Cc1ccccc1,·,1%,20%,-8%,·
CN(CC1CCOCC1)C(=O)CC1C(=O)NCCN1C/C=C/c1ccccc1 (centres undefined),-13%,?,8%,-8%,1%
Cc1nc(N2CCCCC2)sc1C(=O)c1ccc(SCCO)c([N+](=O)[O-])c1,-5%,?,18µM*,29%,43%
Cc1ccccc1C(=O)NNC(=O)c1ccncc1,-2%,0%,-5%,0%,2%
CC1CCN(c2ccccc2NC(=O)c2ccc(F)cc2)CC1,-14%,?,3%,-10%,-6%
CC1CCCN(c2nc3ccsc3c(=O)s2)C1 (centres undefined),19%,18µM*,?,18%,26%
CCOc1ccc(S(=O)(=O)N(CC(=O)O)c2ccc(C)cc2)cc1,11%,-19%,10%,-4%,-1%
O=C1NC(CCc2ccccc2)C(=O)N1Cc1ccccc1Cl (centres undefined),13%,-2%,4%,-5%,5%
CCN(CC(=O)NCc1ccc(Cl)cc1)C(=O)c1cc2ccccc2o1,-18%,4%,-5%,-13%,23%
Oc1ccc(/C=N/Nc2cc(N3CCOCC3)nc(N3CCOCC3)n2)cc1O,?,21%,?,14%,-1%
CC(/C=N/Nc1nc(C)cc(=O)[nH]1)=C\c1ccccc1,?,19%,?,?,-2%
CCOC(=O)c1sc(NCCNc2nc(C)c(C(=O)OCC)s2)nc1C,-9%,2%,-2%,-2%,-2%
O=C(Nc1nc(-c2cccs2)c(-c2ccccc2)s1)c1ccco1,7.9µM*,?,30%,1%,?
CC1=C/C(=N\NC(=S)Nc2cccnc2)CC(C)(C)C1,3.2µM*,?,?,?,1.8µM*
COc1ccc(NC(=S)N/N=C/c2cccn2Cc2ccccc2F)cc1,1.4µM*,?,5%,-2%,0.28µM*
Cn1c(/C=N/Nc2nc3ccccc3[nH]2)nc2ccccc21,13µM*,8%,?,?,4.5µM*
c1ccc(OCCOc2ccccc2-c2nnco2)cc1,0%,-3%,?,-6%,3%
C[C@@H](C(=O)Nc1ccc2ccccc2c1)[C@H]1C[C@]1(C)[C@H](NP(=O)(c1ccccc1)c1ccccc1)c1ccccc1,3%,21%,?,23µM*,17%
SMILES,Gal4-VP16 FLuc,MCF10A rerep,ELG1 DNA repair,SW480 rereplic,RORgamma inh
Cc1ccc(-c2noc(CCCC(=O)Nc3cccnc3)n2)cc1,3.2µM*,12%,?,-15%,0.56µM*
Cc1cccnc1Nc1nc(-c2ccccc2)cs1,·,10%,?,-66%,·
COc1ccc(CCNC(=S)Nc2cc(C)cc(C)c2)cc1,13µM*,-6%,-5%,2%,7.1µM*
CSC(=NC#N)N1CCN(c2ccccn2)CC1,2%[10 µM],0%,15%,3%,27%
CCOC(C)=O,3%,8%,·,3%,22%
O=C(Nc1ccc2c(c1)nc1n2CCSC1)c1ccco1,3.2µM*,11%,?,-1%,2.2µM*
S=C(Nc1ccc(Oc2ccccc2)cc1)NC1CCCC1,5µM*,?,20%,0%,5µM*
COc1ccc(/C=C/C(=O)c2ccc3c4c(cccc24)CC3)cc1,?,18µM*,-8%,?,?
CCCCCCC(=O)N=Nc1c(O)[nH]c2ccc([N+](=O)[O-])cc12,-8%,-2%,0%,-5%,-8%
Cc1nn(Cc2ccccc2Cl)c2sc(C(=O)Nc3nccs3)cc12,?,14%,-28%,3%,10µM*
Cc1cccc2sc(N(CCCN(C)C)C(=O)c3ccc(S(=O)(=O)N4CCc5ccccc5C4)cc3)nc12,11µM*,?,?,?,?
COc1ccc(C(=O)O/N=C2\C(=O)N(C)c3ccccc32)cc1,·,-3%,·,-3%,·
Cc1ccc(NCc2nc3ccccc3n2C)cc1C,-10%,-11%,?,-41%,-29%
Cc1ccc(S(=O)(=O)N2CCC3(CC2)OCCN3S(=O)(=O)c2c(C)cc(C)cc2C)cc1,·,?,-13%,-48%,·
O=C(O)/C=C/C(=O)N1N=C(c2ccco2)CC1c1ccco1 (centres undefined),2%,-6%,1%,-16%,13%
CCn1nc(NC(=O)c2ccco2)c2cc3ccccc3nc21,4%,21µM*,?,?,4%
c1ccc(-c2cc(-c3nnc4n3N=C(c3ccc5ccccc5c3)CS4)[nH]n2)cc1,-12%[0.365 µM],4.1µM*,?,?,?
CCC(c1nnc(SCC(=O)NCCc2ccc(OC)c(OC)c2)n1Cc1ccccc1)N(C)C (centres undefined),8%,0.65µM*,3%,-5%,4%
O=C(CCC(=O)c1ccc(Oc2ccccc2)cc1)Nc1ccc(C(=O)O)cc1,-7%,-4%,-1%,13%,4%
C=CCOc1ccc(/C=N/NC(=O)c2cc3c(OC)cc(OC)cc3[nH]2)cc1,-5%,12%,?,-5%,-27%
Oc1ccccc1/C=N/Nc1nccnc1Cl,?,?,?,?,13µM*
COc1ccc(-c2ccc(/C=C3/C(=N)N4C(C)=CSC4=NC3=O)o2)c([N+](=O)[O-])c1,?,21µM*,?,9%,11µM*
COc1ccccc1-c1nnc2sc(-c3cnccn3)nn12,16%,18µM*,5%,?,8%
COC(=O)c1sc(NC(=O)COc2ccc(OC)cc2)nc1C,·,-2%,·,4%,·
CC(C)n1c(=O)[nH][nH]c1=S,0%,-13%,1%,-3%,-1%
